# Results as given in PubChem BioAssay AID2553 (Johns Hopkins Ion Channel Center, 2010).
# In all, about 310,000 compounds went through this assay and about 3,300 (1.1%) were called active.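 Rule for the calls: active = B-score under library mean minus 3 SD, initial fluorescence not abnormally high, positive integrated signal ratio; inactive = the rest.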 Shown is part of a subset that was picked to be rich in actives.
# Target: Short transient receptor potential channel 6 (Mus musculus) (UniProt Q61143)
# Experiment: mouse TRPC6 channel inhibitors, primary screen, cell-based, HEK293, membrane potential dye (AID 2553);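 for B-score: B-score derived from integrated fluorescence ratio over the kinetic read; more negative B-score means stronger inhibition of depolarization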
# Details: ACh-evoked depolarization, at 10 µM; active compounds read low
# Short transient receptor potential channel 6 (Mus musculus), sequence (Q61143 whole entry, looked up): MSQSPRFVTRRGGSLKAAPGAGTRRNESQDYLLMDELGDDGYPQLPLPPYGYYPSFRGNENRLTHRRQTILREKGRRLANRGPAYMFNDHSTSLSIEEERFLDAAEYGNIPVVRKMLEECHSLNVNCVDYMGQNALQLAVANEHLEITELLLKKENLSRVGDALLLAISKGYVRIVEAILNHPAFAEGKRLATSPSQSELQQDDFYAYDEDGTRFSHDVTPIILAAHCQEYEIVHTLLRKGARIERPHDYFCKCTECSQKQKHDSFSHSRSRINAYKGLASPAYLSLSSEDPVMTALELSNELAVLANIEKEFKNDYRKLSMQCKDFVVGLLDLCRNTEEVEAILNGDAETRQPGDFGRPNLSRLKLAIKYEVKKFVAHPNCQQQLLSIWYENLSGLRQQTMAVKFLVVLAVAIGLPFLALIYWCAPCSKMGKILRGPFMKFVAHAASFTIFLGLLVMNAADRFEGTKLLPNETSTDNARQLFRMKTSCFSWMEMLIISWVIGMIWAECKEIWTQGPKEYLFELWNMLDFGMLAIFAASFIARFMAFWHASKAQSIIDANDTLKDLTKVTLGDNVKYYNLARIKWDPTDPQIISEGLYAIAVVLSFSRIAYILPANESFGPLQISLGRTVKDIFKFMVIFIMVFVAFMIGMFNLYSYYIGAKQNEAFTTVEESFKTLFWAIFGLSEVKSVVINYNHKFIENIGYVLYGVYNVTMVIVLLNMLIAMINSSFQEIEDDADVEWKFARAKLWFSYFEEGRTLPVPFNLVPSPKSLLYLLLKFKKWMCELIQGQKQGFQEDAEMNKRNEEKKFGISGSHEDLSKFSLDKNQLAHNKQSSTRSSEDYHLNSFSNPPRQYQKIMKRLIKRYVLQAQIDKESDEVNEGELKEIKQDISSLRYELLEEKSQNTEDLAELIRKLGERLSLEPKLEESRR
row,SMILES,B-score
1,Cc1ccccc1C(OCCN(C)C)C1CCCCC1 (centres undefined),inactive
2,O=C(CN1C(=O)S/C(=C\c2ccccc2F)C1=O)NCCCn1ccnc1,inactive
3,COc1ccc(C(=O)C2CCCN(Cc3cccn3-c3ccccn3)C2)c(C)c1 (centres undefined),-12.5 (active)
4,Cc1nc(SCc2ccc(F)cc2)c([N+](=O)[O-])[nH]1,inactive
5,CC1CCC(NS(=O)(=O)c2ccc3c(c2)CC(=O)N3)CC1 (centres undefined),inactive
6,COc1ccc(Cn2c(=O)cc(C)[nH]c2=S)cc1,inactive
7,CCc1ccc2nc(N(CCCN(C)C)C(=O)c3ccc4c(c3)OCCO4)sc2c1,-6.22 (active)
8,CCC(C)(C)NC(=O)C(c1ccc(OC)cc1)N(C(=O)CCC(=O)Nc1cc(C)on1)c1ccc(OC)cc1OC (centres undefined),inactive
9,COc1ccc(Cn2c(-c3ccc(Cl)cc3)c[n+]3ccccc23)cc1,-7.95 (active)
10,CN(C)c1ccc(C2N(C)C(=O)c3ccccc3N2C)cc1 (centres undefined),-7.38 (active)
11,Cc1cc(C)c2nc(-c3ccco3)cc(C(=O)O)c2c1,inactive
12,COc1cc([N+](=O)[O-])cc([N+](=O)[O-])c1NC(=O)N1CCOCC1,inactive
13,N#C/C(C(=S)Nc1ccccc1)=C1/NN=C(N2CCOCC2)N1c1ccccc1,inactive
14,C#CC(CCN1CCCCC1)(OC)c1ccccc1 (centres undefined),inactive
15,CN(C)CCOC(=O)C(c1ccccc1)C1(O)CCCC1 (centres undefined),-7.55 (active)
16,N#Cc1cccc(CSc2ncnc(N)n2)c1,inactive
17,Cc1c(CCO)sc[n+]1CC(=O)OC12CC3CC(CC(C3)C1)C2,inactive
18,COC(=O)[C@@H]1C[C@H]2CC[C@H](O)C[C@H]2N1Cc1ccc(N2CCN(C)CC2)cc1,inactive
19,COc1ccc(CN2C3CCCC2CC(NC(=O)c2cccc(F)c2)C3)cc1 (centres undefined),inactive
20,CCOC(=O)N1CCN(C(=S)Nc2ccc(C)cc2C)CC1,inactive
21,Cc1cc2oc3ccc(NCCC4CCCN4C)cc3c(=O)c2cc1C (centres undefined),-9.21 (active)
22,Cc1csc2ncc(C(=O)N(Cc3ccccc3)c3ccccn3)c(=O)n12,inactive
23,CSCCC(NC(=O)c1cc([N+](=O)[O-])cc([N+](=O)[O-])c1)c1nc2ccccc2[nH]1 (centres undefined),inactive
24,O=C(CSc1cccc[n+]1[O-])c1ccc(Cl)cc1,inactive
25,Cc1cccc(NS(=O)(=O)c2ccc(-c3cnc(C4CC4)o3)cc2)c1,inactive
26,O=S1(=O)CCOC[C@H](CC2CCCCC2)N1Cc1ccc(F)cc1,inactive
27,O=C(NCc1ccccc1Cl)C(=O)NCC1CCCN1S(=O)(=O)c1cccs1 (centres undefined),inactive

row,SMILES,B-score
1,O=S(=O)(Cc1ccccc1)c1nc2ccccc2n1Cc1ccccn1,inactive
2,COc1ccc(NC(=O)CCS(=O)(=O)c2cc3c(cc2Cl)NC(=O)CO3)cc1OC,inactive
3,CNC(=O)c1ccsc1NC(=O)c1ccc(S(=O)(=O)N2CCOCC2)cc1,inactive
4,CS(=O)(=O)N1CCN(c2ccc(C(=O)NC3C4CC5CC(C4)CC3C5)cc2[N+](=O)[O-])CC1 (centres undefined),inactive
5,Cc1cccn2c(=O)c3cc(C(=O)NCCN4CCOCC4)c(=N)n(Cc4cccnc4)c3nc12,inactive
6,COC(=O)c1sccc1-n1cccc1C(=O)C(=O)N1CCCCC1,inactive
7,S=C(NCc1ccc(Cl)cc1)NC12CC3CC(CC(C3)C1)C2,-5.21 (active)
8,CC1CN(C(=O)c2cc(COc3c(F)cccc3F)on2)CCN1C (centres undefined),inactive
9,CC(C)c1ccc(OCC(O)Cn2cnc3ccccc32)cc1 (centres undefined),-9.55 (active)
10,CCOc1ccc(C2/C(=C(/O)c3ccc4c(c3)CC(C)O4)C(=O)C(=O)N2CCCn2ccnc2)cc1 (centres undefined),inactive
11,CC(=O)NS(=O)(=O)c1ccc2c(c1)Cc1cc(S(=O)(=O)NC(C)=O)ccc1-2,inactive
12,CC(C)(C)Nc1nc(-c2ccccn2)nc2ccccc12,-6.28 (active)
13,CC(C)[C@@H]1COC(c2cccc(C3=N[C@H](C(C)C)CO3)c2)=N1,inactive
14,Cc1cccc(NC(=S)Nc2ccc(Cl)c(Cl)c2)c1,inactive
15,O=C(CCN1CCCCC1)N=Nc1c(O)[nH]c2ccccc12,inactive
16,CC(C)C(c1nnnn1C1CCCCC1)N1CCN(C(=O)c2ccco2)CC1 (centres undefined),inactive
17,O=C(CN1CCOCC1)Nc1ccc(NC(=O)CN2CCOCC2)c(Cl)c1,inactive
18,COCc1ccc(C(=O)N2CCc3c([nH]c4ccccc34)C2c2ccccn2)s1 (centres undefined),inactive
19,Cc1ccc(Oc2nc(-c3ccccn3)nc3ccccc23)cc1,inactive
20,CCCCOc1ccc(CSC(=N)N)cc1[N+](=O)[O-],-6.92 (active)
21,O=C(NCCN1CCOCC1)c1ccc2c(c1)N(Cc1ccc(Cl)cc1)CCS2,inactive
22,O=C(N/N=C\c1cccnc1)c1cc(-c2ccccc2)nc2c(Cl)cccc12,inactive
23,COc1cc(CNC2CCCCC2)c(Br)cc1OC1CCCC1,inactive
24,Cc1ccc(S(=O)(=O)C2(S(=O)(=O)c3ccc(C)cc3)CCCC2)cc1,inactive
25,CCCOc1ccc(C2c3c(oc4cc(C)c(C)cc4c3=O)C(=O)N2CCCN2CCOCC2)cc1 (centres undefined),inactive
26,O=C(CN1CCOC1=O)N1CCCC(Nc2ccc(F)c(F)c2)C1 (centres undefined),inactive
27,CCOC(=O)c1[nH]ncc1CN1CCCC(C(=O)c2ccc(OC)cc2C)C1 (centres undefined),inactive
